Data from the OligoGym collection.

The sequences below were run against MRPS24 (assay: pooled miR-30 sensor sort-seq; sequence = guide strand). Conditions: shRNA.
Also: reference of the scale not given here.

Q: With TTGGAGGTGGAGTCGCACAGGA as the sequence, how does the sensor-assay potency score (higher = more potent) read?
A: -0.602

Q: TAAAACCAGCTGGTCAGCCAGG was tested. Which sensor-assay potency score (higher = more potent) did it give?
A: -1.47

Q: With AAGGAAAACATCCTCCACCGTT as the sequence, how does the sensor-assay potency score (higher = more potent) read?
A: -0.646

Q: How did the sensor-assay potency score (higher = more potent) turn out when TTTGTAAAAGTAGGACAGCAAA was run?
A: -1.45

Q: How did the sensor-assay potency score (higher = more potent) turn out when TTGTGTGGAGACAACTGCCTCA was run?
A: -0.151

Q: How did the sensor-assay potency score (higher = more potent) turn out when TACCCCACATGAACTTGCGAAG was run?
A: -1.43

Q: With TTCACTGTAGCCCACGAGGAAG as the sequence, how does the sensor-assay potency score (higher = more potent) read?
A: -1.08

Q: TAGGTCACCGGCTTGTCCCCCT was tested. Which sensor-assay potency score (higher = more potent) did it give?
A: 0.167

Q: For TACTTGTGTGGAGACAACTGCC, which sensor-assay potency score (higher = more potent) is on record?
A: -0.594

Q: Which sensor-assay potency score (higher = more potent) does the source give for TAGGACAGCAAAGTTTCACTGT here?
A: 0.628

Q: TAAAAGTAGGACAGCAAAGTTT was tested. Which sensor-assay potency score (higher = more potent) did it give?
A: -1.12

Q: For TGTGCAGCGACAGCCAGCCTTT, which sensor-assay potency score (higher = more potent) is on record?
A: -0.931

What follows are sequences tested against MRS2 in the same assay as above. Conditions: shRNA.

Q: For TTGATACACAGAGCTCTTCTAG, which sensor-assay potency score (higher = more potent) is on record?
A: -0.709

Q: How did the sensor-assay potency score (higher = more potent) turn out when TAATATCAGAAGACACTCTGGA was run?
A: 0.725

Q: TTAATATCTGTTTCTAACTCTG was tested. Which sensor-assay potency score (higher = more potent) did it give?
A: 0.197

Q: TTCCATGCTTCTATCTGCCAGA was tested. Which sensor-assay potency score (higher = more potent) did it give?
A: -0.489

Q: Which sensor-assay potency score (higher = more potent) does the source give for TAATATCTGTTTCTAACTCTGA here?
A: -0.212

Q: For TGAATCATCAATCAGCACCCTA, which sensor-assay potency score (higher = more potent) is on record?
A: -0.284

Q: TTTGTCACAGTAAATACTGGGG was tested. Which sensor-assay potency score (higher = more potent) did it give?
A: 0.152

Q: TAGCAACTCTTCCTCATCCAAG was tested. Which sensor-assay potency score (higher = more potent) did it give?
A: -1

Q: With TACACAGAGCTCTTCTAGCAAC as the sequence, how does the sensor-assay potency score (higher = more potent) read?
A: -1.3

Q: TAAACCGGTGCACTTCACCTGC was tested. Which sensor-assay potency score (higher = more potent) did it give?
A: -0.316

Q: TGTGATACTCATTACATGCTGA was tested. Which sensor-assay potency score (higher = more potent) did it give?
A: 0.129

These sequences were tested against MST4 in the same assay as above. Conditions: shRNA.

Q: Which sensor-assay potency score (higher = more potent) does the source give for TTATCATAGACAAACAACTCAG here?
A: -0.749

Q: TTGCTTTAAATTTCTAACCATG was tested. Which sensor-assay potency score (higher = more potent) did it give?
A: -1.11

Q: With TTCAACATTACCAAACACCTAT as the sequence, how does the sensor-assay potency score (higher = more potent) read?
A: -0.0444

Q: TATCATAGACAAACAACTCAGG was tested. Which sensor-assay potency score (higher = more potent) did it give?
A: -0.251

Q: For TTTAATAGCAACGACTTGCTGG, which sensor-assay potency score (higher = more potent) is on record?
A: 0.885

Q: With TATTTTGTTACATATGAGCTGT as the sequence, how does the sensor-assay potency score (higher = more potent) read?
A: -0.0518

Q: For TTTGTGAACAGTTCTTCTGGAT, which sensor-assay potency score (higher = more potent) is on record?
A: 0.425

Q: How did the sensor-assay potency score (higher = more potent) turn out when TATAGGACAATTTATTACCATG was run?
A: -1.23

Q: TAAACTGTAATTGTGTTTCAGT was tested. Which sensor-assay potency score (higher = more potent) did it give?
A: 0.0353

Q: For TAATATTTGACAATTACTCAGA, which sensor-assay potency score (higher = more potent) is on record?
A: -0.142

Q: TAAAATTGCCTCTTCTACCTAA was tested. Which sensor-assay potency score (higher = more potent) did it give?
A: 0.733

Q: How did the sensor-assay potency score (higher = more potent) turn out when TAGTTTAATAGCTTCTTCCAAA was run?
A: -1.19

What follows are sequences tested against MTDH in the same assay as above. Conditions: shRNA.

Q: Which sensor-assay potency score (higher = more potent) does the source give for TTCTCGGACAGTTTCTTCCGGT here?
A: -0.0604

Q: For TTTATCATCATCTGAGACCTTT, which sensor-assay potency score (higher = more potent) is on record?
A: -0.0741

Q: How did the sensor-assay potency score (higher = more potent) turn out when TTCTAATTCTTCTGTGTCCTGT was run?
A: 0.277

Q: TATTCTTCTTGGAACCAACAGG was tested. Which sensor-assay potency score (higher = more potent) did it give?
A: -0.744

Q: Which sensor-assay potency score (higher = more potent) does the source give for TAAATTAAGATCGTTCTTGTTC here?
A: 0.14
